PfG6PD inh: PfG6PD (Plasmodium falciparum) enzyme inhibition; 0.78% of 350,000 active; inhibition, % at 20 µM; PfGluPho enzyme, NADPH resazurin-diaphorase fluorescence;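 active = inhibition reaching at least a set limit at 20 µM in the primary screen, cut at about 59% in these data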;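 note: 0% = DMSO wells with substrate and 100% = DMSO wells lacking glucose-6-phosphate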
Cardio protect: modulators protecting cardiomyocytes from myocardial damage; 0.63% of 360,000 active; protection from H2O2 cell death, % at 20 µM; H9c2 cardiomyocytes, H2O2 injury protection, ATPLite, 2 h;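 active = compounds giving at least 50% protection of heart cells from peroxide-induced death in the single-dose screen, raw or plate-pattern-corrected value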;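 note: 0% = DMSO wells with peroxide and 100% = DMSO wells without peroxide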
PHOSPHO1 inh: PHOSPHO1 (human) inhibition. Q8TCT1. recombinant PHOSPHO1, absorbance phosphatase assay. inhibition, % at 13.3 µM. 1.1% of 290,000 active; in the data active = inhibition above about 60%
Target sequence (Q8TCT1 whole entry, looked up): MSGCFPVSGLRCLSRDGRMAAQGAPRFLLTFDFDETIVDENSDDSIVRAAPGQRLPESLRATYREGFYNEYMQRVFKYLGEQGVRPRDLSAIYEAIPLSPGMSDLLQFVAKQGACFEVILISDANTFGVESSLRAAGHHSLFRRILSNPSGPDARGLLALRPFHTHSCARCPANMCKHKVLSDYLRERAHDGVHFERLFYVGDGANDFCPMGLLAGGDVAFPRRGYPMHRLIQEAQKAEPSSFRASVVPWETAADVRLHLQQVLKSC
PfM18AAP inh: blocks P. falciparum M18 aspartyl aminopeptidase. AID 1822. inhibition, % at 7.35 µM. 1.2% of 290,000 active. recombinant PfM18AAP, H-Glu-NHMec fluorogenic cleavage;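 active = inhibition above the campaign mean inhibition over all tested compounds plus 3 SD, cut at about 28% in these data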;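 note: 0% = plate median of test compound wells and 100% = 2 mM ZnCl2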
ALR inh: inhibitors of human sulfhydryl oxidase ALR. P55789. purified ALR, DTT oxidation, H2O2 HRP-luminol luminescence. inhibition, % (test concentration not listed). 3.8% of 290,000 active;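 active = mean replicate inhibition above about 79%, with every replicate also reaching it, limit read from the data; inconclusive = only one of the two criteria met; inactive = mean below limit and not every replicate reaching it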
Target sequence (P55789 whole entry, looked up): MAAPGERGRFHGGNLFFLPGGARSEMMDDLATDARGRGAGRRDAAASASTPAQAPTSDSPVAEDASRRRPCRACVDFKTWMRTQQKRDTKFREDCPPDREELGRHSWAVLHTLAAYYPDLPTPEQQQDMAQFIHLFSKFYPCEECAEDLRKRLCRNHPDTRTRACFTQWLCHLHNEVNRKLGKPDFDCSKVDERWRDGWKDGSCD
PfGluPho conf: PfG6PD inhibition, single-dose confirmed; shares compounds with PfG6PD inh; recombinant PfGluPho, NADPH-diaphorase-resazurin fluorescence; inhibition, % at 20 µM; 34% of 2,400 active; AID 504753;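 active = inhibition of at least 50% at 20 µM in any single replicate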;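 note: 0% = DMSO with substrate and 100% = DMSO lacking glucose-6-phosphate substrate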
Diaphorase 10uM: diaphorase inhibition or oxidation at 10 uM NADPH; inhibition, % at 20 µM; 39% of 820 active; diaphorase-coupled resazurin reduction, fluorescence, NADPH 10 uM; shares compounds with PfG6PD inh;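 active = average inhibition reaching 50% or more with the compound at 20 µM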;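 note: resorufin red fluorescence formed as diaphorase reduces resazurin using NADPH; 0% = DMSO with enzyme and 100% = DMSO without enzyme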
Diaph ctr 30uM: inhibits diaphorase or oxidizes, flagging false PfG6PD hits. Diaphorase/resazurin coupled assay, resorufin fluorescence, 30 uM NADPH. 29% of 820 active. shares compounds with PfG6PD inh. AID 504863. inhibition, % at 20 µM;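 active = inhibition averaging 50% or more, tested at 20 µM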;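 note: 0% = DMSO with enzyme and 100% = DMSO wells lacking diaphorase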
Active calls of the source: *; u = inconclusive; x = not tested or not shown. An excerpt weighted towards active compounds, which were near 5.6% of everything screened.

SMILES | PfG6PD inh | Cardio protect | PHOSPHO1 inh | PfM18AAP inh | ALR inh | PfGluPho conf | others
O=C(CNc1ccccc1)NNC1=NCCC1 | -1 | 1 | 0 | 9 | 2 | x
Nc1nc(=S)c2[nH]c(=S)[nH]c2[nH]1 | 67* | 0 | x | x | x | 21
O=C(NC1CC1)c1ccc2sc([C@@H]3O[C@H](CO)[C@H](O)[C@H](O)[C@H]3O)nc2c1 | x | -2 | x | x | x | x
S=c1[nH]nc(-c2ccc(Cl)cc2)n1Cc1ccccc1 | 5 | -2 | -1 | 20 | 15 | x
O=S(=O)(NCc1ccccc1)c1ccc(-n2cccn2)cc1 | -16 | -6 | 6 | -1 | -13 | x
CC(Oc1ccc(Cl)cc1Cl)C(=O)Nc1cccc(O)c1 (stereo not given) | 3 | -1 | 8 | -1 | 23 | x
COc1cccc2c3cccc(OC)c3c3[nH]cnc3c12 | 68* | -13 | x | x | x | 33
Cc1nc(C)n(CC(C)C(=O)N2CCN(S(=O)(=O)c3ccc(Cl)cc3)CC2)n1 (stereo not given) | -23 | 1 | 40 | -1 | 0 | x
CCOc1ccc(/C=N/NC(=O)C(OC)c2ccccc2)cc1 (stereo not given) | -7 | 0 | 44 | 3 | -7 | x
Cc1cc(C(=O)CSc2nnc(-c3cccs3)o2)c(C)n1-c1ccccc1 | 79* | -13 | 22 | 9 | -14 | 43
COc1cc(C(=S)N2CCCC2)cc(Cl)c1OCC(=O)Nc1ccc(C)cc1C | 64* | -8 | 0 | 8 | -28 | -1
Cc1onc(-c2ccccc2)c1C(=O)NNC(=O)c1ccccc1Br | -21 | -5 | x | x | 0 | x
CC1COCC(C)N1C1=C(Cl)C(=O)c2ccccc2C1=O (stereo not given) | 75* | -17 | x | x | x | 64* | Diaphorase 10uM=28;Diaph ctr 30uM=24
N#Cc1ccc(Oc2cccc3cccnc23)c([N+](=O)[O-])c1 | 102* | -2 | 32 | -3 | -6 | 70* | Diaphorase 10uM=64*;Diaph ctr 30uM=43
Cc1cc(=O)oc2cc(OCC(=O)N3CCOCC3)ccc12 | 68* | 3 | 18 | 19 | x | 28
CC(=O)c1ccc(NC(=O)/C(=C\c2ccc(F)cc2)NC(=O)c2ccco2)cc1 | 11 | 7 | 36 | 0 | 2 | x
Cc1ccc2nc(-c3cccc(N)c3)[nH]c2c1 | 62* | -24 | -4 | 0 | 99* | 29
COc1cccc(NC(=O)CN(C)C(=O)C23CC4CC(CC(Cl)(C4)C2)C3)c1 | -10 | 4 | x | x | -1 | x
CCOC(=O)C(C)On1c(-c2ccc(Cl)cc2)nc2ccc([N+](=O)[O-])cc21 (stereo not given) | 76* | -23 | 102* | -13 | -2 | 9
COc1cc(Br)c(C(=O)c2nccc3cc(OC)c(OC)cc23)cc1OC | 88* | 4 | x | 1 | -154 | -21
CCNc1cc(S(=O)(=O)C(F)(F)F)ccc1N | 72* | -7 | -8 | 9 | x | 42
c1cncc(-c2nnc(-c3cccnc3)nn2)c1 | 77* | -16 | 66* | 4 | -33 | 31
CCOc1ccccc1/C=N/NC(=O)c1c(C)nc2ccc(Br)cn12 | 123* | 2 | 39 | -7 | x | 98* | Diaphorase 10uM=93*;Diaph ctr 30uM=97*
O=C(COC(=O)c1ccc(Br)o1)NCc1ccccc1Cl | -3 | -4 | x | x | -4 | x
CCc1ccc(C(=O)/C=C/c2cnn(C)c2C)s1 | 59* | -12 | -4 | 1 | 50 | 39
COn1c(-c2ccc(Cl)cc2)nc2ccc(Cl)cc21 | 66* | -4 | 8 | -7 | -5 | 8
Cc1oc(-c2ccccc2F)nc1CSCC(=O)NC1CCC(C)CC1 (stereo not given) | -9 | -9 | 29 | 1 | -35 | x
Cc1c(Br)cccc1NC(=O)C1(C)CCN1C(C)C (stereo not given) | x | 1 | x | x | x | x
